system: VDR:RXRa (NR concentration 270 nM, RXRa partner concentration 90 nM); test: PBM binding z-score (relative to random genomic background probes); higher = stronger binding; sequences stand for … in GC…GCGATTGACAGCGTAGAATGAAGG
Protocol: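 Protein-binding microarray (Agilent 4x180K custom design, double-stranded 60-nt probes: 5' GC cap, 34-nt variable region, 24-nt constant primer region; full probe sequence given). Purified or IVT nuclear receptor:RXRα heterodimers (3:1 NR:RXRα, mostly 270:90 nM) or homodimers were incubated for 1 h in PBS with 2% milk and no ligand, then detected with Alexa488 antibodies. Fluorescence from o1-orientation probes (~5 replicates averaged) was converted to z-scores against 500 random hg19 background probes. Variable regions are seed direct-repeat (DR0–DR5) sites, all their single-nucleotide variants and half-site ablations.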

Row | Sequence | PBM binding z-score
1 | TCTTGTAGATCAATAGAGGTAAAGAAAGTGCGCT | 0.45
2 | AGAATGAGGGTATACGTAGATCAGGGAAGAAAGT | 0.239
3 | TCTAGTAGGTTAGGGGCATTCAGAATGGCGTCGA | 1.04
4 | ACTAGTTGGTCAGCTGTGGTCACACACAATTCGG | 0.029
5 | TATCCTAGGTCATTCAGGGGCCAGTATAGAAAGC | 3.57
6 | TCATATAGATAAACAGGTGAAAGTCCGTAAGTTA | 1.18
7 | ACAGACAGGCGATGAAGGTAACTCAGGCTATCAT | -0.262
8 | CGAGACAGGTGAAAGGTAACTCAGTCTGGTACGC | 0.633
9 | TGAATGAGGTTAGAGATCAGGGAACGTGGCGTCG | 0.296
10 | CCTTCCGGGTCAAGGTTATAGCACGGGTGGTACG | 3.38
11 | ACAGACAGGTGAGTGCAGGTAACTCAGCTGGACG | -0.127
12 | GCTAGTTGGTCAGTCAAAGGTCACACACCGGTCG | 4.3
13 | TCTTGTAGATCAACCGGAGGTTAAGAAAGATCGA | 0.672
14 | TATACAGGGTCAAAGGCCATAGTACGAATGTCGA | 5.08
15 | GCTGCCAGGTCAACTGATGGTCAGCTAAAGCTCG | 2.62
16 | CGTCCAAGGTCAGCAGGTCATTGAAAGCGACGTG | 4.67
17 | CGTCCAAGGTCAGCAGGTCAGTGCAAGCGACGTG | 3.93
18 | CCTAGTTGGTCAAGGTCACACAGGCTATAGGTAC | 4.72
19 | ACTTACCGGTCAACGAGGTTATAGCACGCGTATA | 6.19
20 | CCTTACGGGTCACTGGCAGGTTATAGCATTTGGA | 3.81

Row | Sequence | PBM binding z-score
21 | GCTCGGAGGACAAGGTAAGAGCTTTGTCCGTAGA | -0.675
22 | TTGCCTAGGTCATGCGGGCCAGTATAGTGTCGGC | 2.8
23 | CGAACTAGGTCATTGACAGGACAGTGATTAGTAA | 2.47
24 | ATTTGTAGGTTAAGGGTCATTCAGGTTGGTTCGC | 6.08
25 | TCTCGGAGGACACGAAAGCTCAGAGCTCGACATC | -0.282
26 | TCAGACCGGTGAAGGTAACTCAGGTACGCAGTCG | 0.501
27 | CTTACTGGGCCATCAGGTCATTGATATCAACGTT | 1.91
28 | AGAGACAGGTGATGAAGGTAACTCAGGCTATCAT | 0.424
29 | AGTCAAAGTTCAGGACGCGGTAACGTAAAGCACG | 2.37
30 | GCTAGCAAGCCATTTGGGTCACTCAATGACGGGC | -0.0244
31 | CCTTACGGGTCACTGACAGGTTATAGCATTTGGA | 3.8
32 | GCTAGCAGGCCATTTGGGTCCCTCAATGACGGGC | -0.73
33 | CGTCAAAGTTCAAGGTAACGTATCAGAAAGCAGC | 3.97
34 | GGAACAAGGGCAAAGTTGATAGCATCTGTCGACG | 0.828
35 | TGAATGAGGTTAAAGATAAGGGAACGTGGCGTCG | 1.36
36 | AGAACGAGGGCACGCTGAGTAGATAGCAGAGTAG | 0.928
37 | ATCTCTAGGTAAACTTCAGTGAAAGATCGATAGA | 0.36
38 | GCTTACGGGACAAAGGTTATAGCATGAATAGAAT | 1.24
39 | GCTTACGGGTCAAAGGTTATAGCATGAATAGAAT | 5.86
40 | AATACAGGGTCACTAGGCAAGAGTAGGTACGAAT | 3.97

— the supplement of paper PMC6555819
